Compounds with a hit are over-represented: about 3.8% of the library has one in this group of screens.
Mdm2-MdmX inh: inhibitors of human Mdm2-MdmX association, primary screen, cell-based, luminescence, split luciferase, SaOS-2, uHTS; 330,000 tested, 3% active; AID 485346, 2010; inhibition, % at 8 µM; SaOS-2 split-luciferase Mdm2/MdmX complementation; Protein Mdm4 (Homo sapiens) + E3 ubiquitin-protein ligase Mdm2 (Homo sapiens), …;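 active = inhibition of at least 50% at 8 µM in the primary screen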
Target sequence (O15151 whole entry, looked up): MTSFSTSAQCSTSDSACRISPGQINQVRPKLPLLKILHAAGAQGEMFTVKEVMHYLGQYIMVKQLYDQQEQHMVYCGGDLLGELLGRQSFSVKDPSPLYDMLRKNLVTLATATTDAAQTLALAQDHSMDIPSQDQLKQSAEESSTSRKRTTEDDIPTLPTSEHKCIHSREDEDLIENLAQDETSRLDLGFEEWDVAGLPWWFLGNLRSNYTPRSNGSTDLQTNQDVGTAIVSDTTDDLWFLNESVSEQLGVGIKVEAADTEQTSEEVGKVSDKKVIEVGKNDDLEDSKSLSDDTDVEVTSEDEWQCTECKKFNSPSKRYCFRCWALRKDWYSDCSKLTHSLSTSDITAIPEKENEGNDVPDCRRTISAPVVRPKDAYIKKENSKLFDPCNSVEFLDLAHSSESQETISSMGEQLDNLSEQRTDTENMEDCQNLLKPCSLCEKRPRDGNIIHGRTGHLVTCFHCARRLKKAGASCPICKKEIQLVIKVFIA
Target sequence (Q00987 whole entry, looked up): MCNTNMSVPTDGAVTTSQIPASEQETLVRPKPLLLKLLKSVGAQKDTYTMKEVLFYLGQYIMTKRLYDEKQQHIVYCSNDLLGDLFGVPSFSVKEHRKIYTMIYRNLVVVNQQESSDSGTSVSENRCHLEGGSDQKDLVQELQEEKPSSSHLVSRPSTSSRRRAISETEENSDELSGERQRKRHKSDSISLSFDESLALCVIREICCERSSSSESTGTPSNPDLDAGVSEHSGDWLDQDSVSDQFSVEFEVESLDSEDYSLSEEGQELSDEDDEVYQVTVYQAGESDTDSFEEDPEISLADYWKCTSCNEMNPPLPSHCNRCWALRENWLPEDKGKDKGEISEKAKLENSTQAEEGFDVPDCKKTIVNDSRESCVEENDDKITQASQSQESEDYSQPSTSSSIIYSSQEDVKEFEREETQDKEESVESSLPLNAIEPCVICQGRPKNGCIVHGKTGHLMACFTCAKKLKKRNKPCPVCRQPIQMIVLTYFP
697 NFkB inh: inhibitors of PMA/ionomycin-induced NF-kB reporter, 697 cells, primary screen, B-cell NF-kB inhibitor project, cell-based, luminescence, uHTS; 697 B-cell NF-kB luciferase reporter, 16 h; inhibition, % at 4 µM; 330,000 tested, 0.33% active; AID 435022, 2010; in the data active = inhibition above about 35%
NTR1 ag: agonists of human NTR1, primary screen, imaging, U2OS cells, beta-arrestin-GFP, high content; activation, % at 20 µM; Neurotensin receptor type 1 (Homo sapiens), P30989; NTR1-U2OS beta-arrestin-GFP spot imaging, agonist mode; 330,000 tested, 0.17% active;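 active = activation at or above 40% of the spot to cytoplasm intensity ratio, with at least 20 cells analyzed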
Bfl-1 A1 inh: caspase 3/7 activation in MEF A1-2A-BIM cells, primary screen, A1 inhibitor project, cell-based, luminescence, HTS; Caspase-Glo 3/7 luminescence, 3 h; percent of clofoctol response, vehicle zero; caspase activation, % (test concentration not listed); 330,000 tested, 0.066% active;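 active = over half of replicate activation scores above 10%, or exactly half above 10 with the replicate mean above 10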
Jurkat NFkB inh: inhibitors of induced NF-kB luciferase reporter, primary screen, TCR NF-kB activation inhibitor project, cell-based, luminescence, uHTS; 330,000 tested, 0.53% active; inhibition, % at 4 µM; Jurkat, PMA/ionomycin-induced NF-kB luciferase reporter; in the data active = inhibition above about 50%
Beta apoptosis: inhibitors of cytokine-induced beta cell apoptosis, primary screen, luminescence | AID 435005, 2010 | INS-1E cytokine-induced death, ATP luminescence, 48 h; percent of positive-control rescue, neutral wells zero | protection from apoptosis, % (no concentration beside the values) | 300,000 tested, 0.8% active;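 active = Every replicate reaches about 75%, or at least half do and their mean reaches it too, limit read from the data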;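 also: higher means more ATP so stronger rescue from cytokine killing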
Mdm2-MdmX conf: Mdm2-MdmX complex disruptors, retested hits, confirmation, luminescence, single concentration; 10,000 tested, 55% active; AID 489028, 2010; Mdm2-MdmX binding, luminescent assay; shares compounds with Mdm2-MdmX inh; inhibition, % at 8 µM; in the data active = inhibition above about 40%
Full FLuc ctr: full-length luciferase signal inhibition, confirmation, counter-screen for Mdm2/MdmX interaction inhibitor project, cell-based, single concentration, SaOS-2 | AID 504607, 2011 | shares compounds with Mdm2-MdmX inh | 6,200 tested, 77% active | inhibition, % at 8 µM | SaOS-2 full-length luciferase counterscreen, luminescence;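 active = mean inhibition at 8 µM reaching about 37%, which flags the compound as non-specific, limit read from the data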;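 also: p53-null SaOS-2 cells with luciferase driven by a doxycycline-inducible promoter; compound on cells about two nights before reading with doxycycline added after day one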
Large screens that a line does not name were inactive (follow-up assays come after a bar, where shown).

COCCCNC(=O)c1c(N)n(/N=C/c2cccnc2)c2nc3ccccc3nc12	none (no result: Beta apoptosis)
CCCn1c(=O)c(C(=O)N/N=C/c2ccc(F)cc2)c(O)c2ccccc21	none
Cc1noc(C)c1CSc1nc2ccccc2nc1NS(=O)(=O)c1ccc(Cl)cc1	Mdm2-MdmX inh 63 (no result: Beta apoptosis) | Mdm2-MdmX conf inactive
COc1ccc(NC(=O)NCCCCc2ccccc2)c(OC)c1	Mdm2-MdmX inh 58 | Mdm2-MdmX conf inactive
NC(=Nc1ccc(Br)cc1)c1ccccc1	none
COc1ccc(-c2cc(C(=O)N3CCCC(C(F)(F)F)C3)c3ccccc3n2)cc1OC (centres undefined)	none
CC1CCCC(C)N1C(=O)COC(=O)c1cncc(Br)c1 (centres undefined)	none
CSc1nc(C2CC2)cc(-c2cccs2)c1C#N	Mdm2-MdmX inh 88 | Mdm2-MdmX conf 79 | Full FLuc ctr 79
COc1cccc(N(C(=O)CCl)C(C(=O)NCCc2ccccc2)c2cccs2)c1 (centres undefined)	none (no result: Mdm2-MdmX inh, 697 NFkB inh, NTR1 ag, Jurkat NFkB inh)
CCOc1ccc(C(C(=O)NCC2CCCO2)N(Cc2cccs2)C(=O)c2snc(C(N)=O)c2N)cc1 (centres undefined)	Mdm2-MdmX inh 50 | Mdm2-MdmX conf 51 | Full FLuc ctr 78
Cc1oc(C(C)(C)C)cc1C(=O)NCc1ccc2c(c1)OCO2	none
COCc1c(C(=O)OCc2nc3ccsc3c(=O)[nH]2)oc2ccccc12	none
O=S(=O)(c1cccc(NC(=S)N2CCN(c3cccc(Cl)c3)CC2)c1)C(F)F	Mdm2-MdmX inh 52 | Mdm2-MdmX conf inactive
CCn1cc(CNC(=O)c2ccc(OC3CCN(Cc4ccccn4)CC3)cc2)cn1	none
COc1ccc(CN(C)CC(=O)Nc2cccc(S(=O)(=O)N3CCCC3)c2)cc1F	none
Nc1nonc1-c1nc2ccccc2n1Cc1ccc(F)cc1Cl	Mdm2-MdmX inh 62 | Mdm2-MdmX conf 49 | Full FLuc ctr 83
Cc1ccc(OCCOC(=O)c2c(-c3ccccc3)noc2C)cc1	none
Cc1ccc(-c2nn3c(C)nnc3c3ccccc23)cc1S(=O)(=O)NCc1ccccc1	none
Cc1ccc(S(=O)(=O)N2CCCCC2)cc1NC(=O)Cn1ncc(Cl)c(Cl)c1=O	Mdm2-MdmX inh 97 | Mdm2-MdmX conf 99 | Full FLuc ctr 55
COc1cc2sc(-c3ccccc3OC)c(-c3ccc(OCCN4CCCCC4)cc3)c2cc1OC	Mdm2-MdmX inh 100, Beta apoptosis 124 | Mdm2-MdmX conf 43 | Full FLuc ctr 56
Cc1ccc(OCCCC(=O)NNC(=O)c2ccccn2)cc1	Mdm2-MdmX inh 52 | Mdm2-MdmX conf 44 | Full FLuc ctr 45
CC1(C)CC(NC(=O)c2sc3cc(Cl)ccc3c2Cl)CC(C)(C)N1	Mdm2-MdmX inh 87 | Mdm2-MdmX conf 62 | Full FLuc ctr 46
Cc1cc(C(=O)c2ccc(Cl)cc2)c(NC(=O)CCl)s1	Mdm2-MdmX inh 67 | Mdm2-MdmX conf inactive
Cn1cc(CN2CCCC(C(=O)Nc3cccc(-c4cc5ccccc5[nH]4)c3)C2)cn1 (centres undefined)	Mdm2-MdmX inh 60.0 (no result: Beta apoptosis) | Mdm2-MdmX conf inactive
C[C@H](NC(=O)c1nc[nH]c1C(=O)N[C@@H](Cc1ccccc1)C(=O)OC(C)(C)C)C(=O)OC(C)(C)C	none
O=C(Cn1ncc(Cl)c(Cl)c1=O)NC(=O)NC1CCCCC1	Mdm2-MdmX inh 100 | Mdm2-MdmX conf 97 | Full FLuc ctr 50
COc1ccccc1C(=O)NCCC(=O)NCC(c1ccco1)N1CCCC1 (centres undefined)	none
Cc1ccc(C(=O)NCc2ccco2)cc1[N+](=O)[O-]	none
CC12CC(c3ccccc3O1)N(C(=O)c1ccco1)C(=O)N2c1ccccc1 (centres undefined)	none
CC(C)Cc1nc2oc3c(NCCCN4CCOCC4)ncnc3c2c2c1CCC2	none
COc1ccc(S(=O)(=O)Nc2ccc3c(c2)CC(=O)N([C@@H](C)CO)C[C@H](C)[C@@H](CN(C)S(=O)(=O)c2ccc(F)cc2)O3)cc1	none
O=C(/C=C/c1ccc(F)cc1)NC(=S)N1CCCCC1c1cccnc1 (centres undefined)	none
COc1ccccc1CNC(=O)CCCOc1cc(=O)n(C)c2ccccc12	Mdm2-MdmX inh 58.5 | Mdm2-MdmX conf inactive
O=C1NCCc2c1[nH]c1ccccc21	none
CCCN1C(=O)c2ccccc2NC1c1ccc(OC)cc1OC (centres undefined)	none
COc1ccc(-c2oc(=O)c3cc(OC)c(OC)cc3c2/C=C/c2cccc([N+](=O)[O-])c2)cc1	Mdm2-MdmX inh 54, Bfl-1 A1 inh inconclusive | Mdm2-MdmX conf inactive
O=C(CN(c1cccc(C(F)(F)F)c1)S(=O)(=O)c1ccc(Cl)c([N+](=O)[O-])c1)NCc1ccc(F)cc1	Mdm2-MdmX inh 100 | Mdm2-MdmX conf inactive | Full FLuc ctr 95
COc1cc(C(=O)Nc2cccc(S(=O)(=O)NCc3ccco3)c2)cc(OC)c1OC	Mdm2-MdmX inh 69 | Mdm2-MdmX conf inactive | Full FLuc ctr 98
COc1ccccc1-c1cc(C(F)(F)F)nc(S(=O)(=O)CCCC(=O)N2CCCCC2C)n1 (centres undefined)	Mdm2-MdmX inh 97.0 | Mdm2-MdmX conf 68.8 | Full FLuc ctr inactive
O=C(Cn1ncc(Cl)c(Cl)c1=O)N1CCN(S(=O)(=O)c2ccc3ccccc3c2)CC1	Mdm2-MdmX inh 100 | Mdm2-MdmX conf 100 | Full FLuc ctr 53
COc1ccc(C(=O)Nn2c(SCC(=O)c3ccccc3)nc3ccccc3c2=O)cc1	Mdm2-MdmX inh 54 | Mdm2-MdmX conf 52 | Full FLuc ctr 127
